Bioassay records from PubChem.
This is a sample that favours compounds with a hit; in the whole collection about 19% have one here.
TDP1 cell noCPT = qHTS for Inhibitors of human tyrosyl-DNA phosphodiesterase 1 (TDP1): qHTS in cells in absence of CPT; DT40 Tdp1-/- hTDP1 cells, no CPT, ATP luminescence, 48 h; Potency, µM (doses to about 46.2 µM), for inactives: top-dose activity change, negative = growth inhibition, usual class: inhibitors; 420,000 tested, 15% active; AID 686978, 2013; note: nearly all actives have a fitted effect of over 55% in size
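Growth of hTDP1-complemented DT40 Tdp1-knockout cells is measured by ATP luminescence after at least 48 hr compound exposure at 37 °C, with DMSO substituting for the 20 nM CPT used in the parallel screen.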
HT1080 IDH1KD tx = toxicity to HT-1080 IDH1 knockdown cells (counter line); HT-1080 IDH1 knockdown viability, ATP luminescence, 48 h; Potency, µM (highest dose often 46.1 µM), inactives show at the top dose activity, negative = toxicity, hits mostly cytotoxic; 360,000 tested, 2% active; AID 686971;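 note: 0% = DMSO wells and -100% = cell-free medium wells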
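IDH1KD HT-1080 cells, 750/well, RPMI + 5% FBS; compound pinned after 2 h settling; 48 h, 37 °C; CellTiter-Glo luminescence; % activity normalised to DMSO and no-cell wells; curves fitted, classed by r2 and efficacy.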
TDP1 cell CPT = growth inhibition of DT40 Tdp1-/-;hTDP1 cells with camptothecin (screen for TDP1 inhibitors); chicken DT40 Tdp1-/-;hTDP1 cells + 20 nM CPT, ATP luminescence, 48 h; 420,000 tested, 12% active; Potency, µM (titrated, usually from 46.2 µM), for the others: top-dose activity change, negative = growth inhibition, usual class: inhibitors; note: nearly all actives have a fitted effect of over 55% in size
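Cell growth measured by CellTiter-Glo luminescence after a minimum 48 h, 37 C compound exposure with 20 nM CPT in Tdp1-knockout DT40 cells stably expressing hTDP1, seeded 400/well; qHTS titration format.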
HT1080NT lethal = kills 2HG-producing HT-1080-NT fibrosarcoma cells | HT-1080-NT fibrosarcoma viability, CellTiter-Glo ATP luminescence, 48 h | Potency, µM (doses to about 46.1 µM), for inactives: at the top dose activity, negative = less viability, most hits filed as cytotoxic | 360,000 tested, 1.6% active;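 note: NT is the 2HG producing partner of a matched IDH1 knockdown line; 0% = DMSO-treated cells and -100% = media-only wells without cells; nearly all actives have a fitted effect of over 55% in size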
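HT-1080-NT; 750 cells/well; 5% FBS RPMI; 48 h compound, 37 degrees C; CellTiter-Glo luminescence; curve fitting and curve-class assignment.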
KB-3-1 tox = kills parental KB-3-1 adenocarcinoma cells. KB-3-1 viability, CellTiter-Glo ATP luminescence, 72 h. 400,000 tested, 1.4% active. AID 1347075. Potency, µM (doses to about 46.1 µM), usual class: cytotoxic; note: nearly all actives have a fitted effect of over 60% in size
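Luminescent ATP read-out (CellTiter-Glo) measures survival of drug-naive KB-3-1 cells after 72 h compound exposure at 37 °C. Titration series was screened from lowest to highest concentration, with DMSO vehicle plates as background controls.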
KB-V1 MDR tox = kills drug-selected multidrug resistant KB-V1 cells. Potency, µM (highest dose often 46.1 µM), hits mostly cytotoxic. KB-V1 MDR cells viability, CellTiter-Glo, 72 h. 400,000 tested, 3.4% active; note: nearly all actives have a fitted effect of over 60% in size
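KB-V1 MDR subline cells in DMEM (phenol-red free, 10% FBS) exposed to compounds in qHTS concentration series for 72 h at 37 degrees C. Viability read by CellTiter-Glo luminescence; concentration-effect curves fitted after normalization and correction.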
An asterisk follows results filed as active; i = inactive; ? = inconclusive; . = no result given; [ ] = remark or other dose. Calls come from the whole dose curve; as a rule, active = well fitted curve in the direction sought with a large enough effect; inconclusive = small, poorly fitted or top-dose-only effect, or another doubt; inactive = no such curve, though single readings can be large; an effect the other way counts as inactive or inconclusive. Unless noted, % is set by controls: 0 for no effect and ±100 for the full control effect; potency is the fitted concentration of half-maximal effect.

SMILES | TDP1 cell noCPT | HT1080 IDH1KD tx | TDP1 cell CPT | HT1080NT lethal | KB-3-1 tox | KB-V1 MDR tox
CCOC(=O)N1CCN(S(=O)(=O)N2CCCC(C(=O)NCc3cc(Br)ccc3OC)C2)CC1 (centres undefined) | 13µM* | -6% | 18µM* | -11% | i | i
NC(=O)CC(NC(=O)c1ccc(Br)cc1)c1ccc(N2CCN(c3ccc(F)cc3)CC2)c([N+](=O)[O-])c1 (centres undefined) | 23µM* | -9% | 26µM* | -12% | i | i
COc1ccc(CNC(=O)CSc2nnc3c(n2)[nH]c2ccc(C)cc23)cc1 | 6% | 3% | 2% | 1% | i | i
CN(C)/C(CN1CCOCC1)=C1\N=C(c2ccccc2)OC1=O | -5% | 7% | -26% | 3% | i | 16µM*
CCOc1ccccc1C(=O)N1CCc2cc(OC)c(OC)cc2C1COc1ccc(OC)cc1 (centres undefined) | 21µM* | . | ? | . | i | ?
Cc1ccc(C(C)(C)C)cc1S(=O)(=O)N1CCC(C(=O)N2CCN(c3ccc(O)cc3)CC2)CC1 | ? | -21% | ? | -8% | ? | 15µM*
CCOc1ccc(N/C(N)=N/c2nc(CSc3nnnn3-c3ccccc3)cc(=O)[nH]2)cc1 | ? | 5% | 16µM* | -1% | ? | i
N=c1sccn1CC(=O)Nc1cccc(Oc2ccccc2)c1 | 22µM* | ? | ? | ? | i | i
Cc1csc(NC(=O)C2CCN(S(=O)(=O)c3ccccc3F)CC2)n1 | 26µM* | -11% | ? | -13% | i | 15µM*
COC(=O)c1sc2ncccc2c1OCc1ccc(Cl)cc1 | -17% | -4% | -13% | ? | i | i
CCCCC(CC)CNC(=O)c1ccc2c(=O)n(Cc3ccc(OC)cc3)c(=O)[nH]c2c1 (centres undefined) | ? | . | 21µM* | . | i | i
CCOC(=O)[C@]12CCCC=C1N(CCc1ccc(OC)c(OC)c1)C(=O)[C@H](CC(=O)NCCCCc1ccccc1)C2 | 16µM* | ? | ? | ? | ? | 21µM*
Cc1cc(N2CCN(C(=O)c3cccs3)CC2)c(F)cc1[N+](=O)[O-] | 5.2µM* | -2% | 10µM* | -1% | i | i
N#C/C(=N\Nc1cccc2ccccc12)c1nnc2n1CCCCC2 | 33µM* | -4% | ? | -15% | i | i
Cc1cccc(CNc2cc(-c3ccc(C(=O)N(C)C)cc3)ncn2)c1 | -15% | . | -21% | . | . | .
CCOC(=O)CSC1=C(C#N)C(c2ccccc2OC)CC(=O)N1 (centres undefined) | 16µM* | 18µM* | 16µM* | ? | ? | ?
COc1ccc2cc(C3C(C#N)=C(N)OC(C)=C3C(C)=O)c(Cl)nc2c1 (centres undefined) | 21µM* | -12% | ? | -13% | i | i
O=C(Nc1ccccc1)c1cc(C2CCCCN2C(=O)OCc2ccccc2)on1 (centres undefined) | -19% | -19% | -21% | -8% | i | i
Cn1nc(NC(=O)C(F)(F)F)c2ncc(-c3ccccc3)nc21 | ? | -3% | 8% | -8% | i | 18µM*
NC(Cc1ccc(F)cc1)c1csc(Nc2ccc(C(=O)NCCCO)cn2)n1 (centres undefined) | ? | -18% | ? | -16% | i | i
CCOC(=O)N1CCN(c2nc3ccc(C(=O)c4ccccc4)cc3n3cnnc23)CC1 | ? | -2% | ? | -5% | i | i
CCNC(=O)/C(C#N)=C/c1c(N2CCN(c3ccccc3)CC2)nc2ccccn2c1=O | ? | 1% | ? | 4% | i | i
COc1ccc2c(c1)/C(=C/c1cc(OC)c(OC)c(OC)c1)C(=O)N2 | 0.73µM* | 5.8µM* | 0.52µM* | 5.8µM* | 2.3µM* | ?
CCC(C)NC(=O)Cn1cc(S(=O)(=O)N2CCN(c3ccccc3F)CC2)c2ccccc2c1=O (centres undefined) | ? | -20% | ? | -3% | i | i
COc1ccc(-c2cc(C(=O)Nc3cc(OC)c(OC)c(OC)c3)[nH]n2)c(C)c1 | 12µM* | 15% | 23µM* | ? | ? | i
SMILES | TDP1 cell noCPT | HT1080 IDH1KD tx | TDP1 cell CPT | HT1080NT lethal | KB-3-1 tox | KB-V1 MDR tox
Cc1ccc2scc(N3CCc4ccccc4C3)c(=O)c2c1 | ? | . | ? | . | i | i
CN(CCc1ccccc1)C(=O)c1cccc(NC(=O)Cc2cccc(NC(=O)C3CCN(C(=O)C4CCC4)CC3)c2)c1 | 15µM* | -1% | ? | -1% | i | i
O=c1c2[nH]c3ccccc3c2nc(SCc2cccc(F)c2)n1-c1ccccc1 | 23µM* | . | ? | . | . | .
C[C@@H]1[C@H]2[C@@H]3CC[C@@H](C3)[C@H]2CN[C@H]1c1cn(Cc2ccccc2)c2ccccc12 | ? | -5% | 16µM* | -4% | i | i
NC(=O)c1cnn2c(C(F)(F)F)cc(-c3ccccc3)nc12 | ? | -4%[9.24 µM] | ? | -12% | i | ?
CCOC(=O)c1c(NC(=O)c2cc(-c3ccc(Br)cc3)on2)sc(C)c1C | 2% | . | -4% | . | . | .
Cc1ccc(CSCc2ccc(C(=O)NCCc3ccc(Cl)cc3)o2)cc1 | ? | . | ? | . | i | i
Cc1ccc(S(=O)(=O)C(CNC(=O)c2c(F)cccc2F)c2ccco2)cc1 (centres undefined) | 23µM* | . | ? | . | i | i
CC(C)CCN1C(=O)CCC1(C)C(=O)NC1CCCCCCC1 (centres undefined) | -9% | -4% | ? | 0% | i | i
CCC(=O)c1c[nH]c(C(=O)N2CCN(c3ccccc3)CC2)c1 | -14% | 1% | 10% | -6% | i | i
CCC1Nc2ncnc(N3CCCCC3)c2N(Cc2ccc(Cl)cc2)C1=O (centres undefined) | ? | -8% | ? | -15% | i | i
Cc1ccc(NC(=O)c2oc3ccc4c(c3c2C)C(=O)CC(C)(C)O4)c(C)c1 | ? | . | ? | . | i | i
COc1cc(-c2cnc3c(NC(C)=O)cc(-c4ccc(N5CCN(C)CC5)cc4)cn23)cc(OC)c1OC | 4.6µM* | ? | 4.6µM* | ? | ? | ?
COc1cc(C)ccc1OCc1cc(C(=O)N2CCCCCCC2)no1 | -4% | 10% | -2% | -1% | i | ?
C/C(=N\OC(=O)C1CC1)C1CC1c1ccc(F)cc1 (centres undefined) | -4% | -3% | -3% | 0% | i | i
COc1ccc(Cl)cc1NC(=O)c1cc(S(=O)(=O)N2CCc3ccccc32)cn1C | -10% | . | 1% | . | . | .
